SW480 rerep = inducers of DNA re-replication in SW480 colon cancer cells. hit rate 1.8% among 340,000. Potency, µM (series often up to 46.1 µM), inactives show at the top dose re-replication activation, hits mostly activators. SW480 DNA re-replication, Hoechst DNA content imaging, 48 h. AID 624297; note: % of control where 0% means no effect; nearly all actives have a fitted effect of over 55% in size
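Hoechst fluorescence of nuclei (405 nm excitation, 500-530 nm emission) measured by plate-scanning imager after 48 hr compound exposure at 37 C; re-replication scored as increased number of nuclei with elevated intensity.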
RORgamma inh = blocks mouse ROR gamma transcriptional activity | Drosophila S2 Gal4-RORgamma UAS-luciferase reporter, 20 h | Potency, µM (series often up to 53.6 µM), for inactives: at the top dose activity change, negative = inhibition, hits mostly inhibitors | hit rate 5.4% among 310,000 | P51450; note: % is set by controls: 0 for no effect and ±100 for the full control effect; nearly all actives have a fitted effect of over 60% in size
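Using a luciferase readout, inhibitors were identified by reduced reporter activity in Drosophila cells coexpressing a copper-inducible Gal4–ROR gamma fusion and UAS-driven Photinus luciferase, incubated 20 hr after 700 uM copper sulfate.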
MCF10A rerep = induces DNA re-replication in MCF 10a normal breast cells. Potency, µM (highest dose often 46.1 µM), for inactives: at the highest dose activity, positive = re-replication, actives largely listed as activators. AID 624296. MCF 10A DNA re-replication, Hoechst nuclear intensity, 48 h. hit rate 2.9% among 350,000; note: % of control where 0% means no effect; nearly all actives have a fitted effect of over 50% in size
ELG1 repair inh = ELG1-dependent DNA repair inhibition | hit rate 2.3% among 330,000 | Potency, µM (series often up to 46.1 µM), for inactives: at the top dose activity change, negative = inhibition, actives largely listed as inhibitors | HEK293T ELG1-luciferase reporter, luminescence, 16 h; DNA damage induced by 5-fluorouridine; note: % is set by controls: 0 for no effect and ±100 for the full control effect; nearly all actives have a fitted effect of over 55% in size
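HEK293T cells expressing luciferase-tagged ELG1 (2,000/well) received 5-Fluorouridine plus compound or DMSO for 16 hr at 37 °C. Luciferase was read by ONE-Glo luminescence after 30 min at room temperature.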
Gal4-VP16 FLuc = inhibits Gal4-VP16 luciferase reporter, ROR gamma counter-screen | Drosophila S2 Gal4-VP16 UAS-luciferase, luminescence, 20 h | Potency, µM (top dose mostly 53.6 µM), without a hit: top-dose activity, negative = inhibition, most hits filed as inhibitors | hit rate 3.5% among 310,000;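 note: Gal4-VP16 expression switched on by copper sulfate through the metallothionein promoter; % is set by controls: 0 for no effect and ±100 for the full control effect; nearly all actives have a fitted effect of over 50% in size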
ELG1 FLuc counter = luciferase inhibition in cell-free luciferin readout for ELG1 hits | shares compounds with ELG1 repair inh | cell-free firefly luciferase luminescence counter-screen, ViewLux | Potency, µM (top dose mostly 46.1 µM), for inactives: at the top dose activity change, negative = inhibition, actives largely listed as inhibitors | hit rate 3% among 350 | AID 624247; note: % is set by controls: 0 for no effect and ±100 for the full control effect
ELG1-Luc inh = inhibits ELG1-dependent DNA repair in HEK293T cells, confirmed. HEK293T ELG1-luciferase levels, luminescence; cells co-treated with 5-fluorouridine. AID 624248. shares compounds with ELG1 repair inh. hit rate 68% among 670. Potency, µM (highest dose often 46.1 µM), for inactives: top-dose activity change, negative = inhibition, usual class: inhibitors; note: % is set by controls: 0 for no effect and ±100 for the full control effect; nearly all actives have a fitted effect of over 55% in size
ELG1-Luc MMS = confirmation of human ELG1 repair inhibitors, MMS stimulated | shares compounds with ELG1 repair inh | HEK293T luciferase-tagged ELG1 level, MMS stimulated | Potency, µM (doses to about 46.1 µM), without a hit: top-dose activity change, negative = inhibition, usual class: inhibitors | hit rate 53% among 670; note: % is set by controls: 0 for no effect and ±100 for the full control effect; nearly all actives have a fitted effect of over 60% in size
ELG1 5FU viab = confirmation of ELG1 repair inhibitors: viability with 5FU | cell viability with 5-FU, ELG1-dependent repair | Potency, µM (series often up to 46.1 µM), without a hit: at the highest dose activity change, negative = viability loss, hits mostly cytotoxic | 670 tested, under 10 active | shares compounds with ELG1 repair inh | AID 624250;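 note: ELG1-luc HEK293T cells cotreated with 5-fluorouridine at 10 µM final; viability measured 16 h after compound addition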
ELG1 MMS cell = confirmation of ELG1 repair inhibitors: viability with MMS; AID 624251; Cell viability with MMS, ELG1-dependent DNA repair; shares compounds with ELG1 repair inh; hit rate 33% among 670; Potency, µM (highest dose often 46.1 µM), without a hit: at the highest dose activity change, negative = viability loss, most hits filed as cytotoxic;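 note: ELG1-luc HEK293T cells co-treated with 10 µM MMS; viability read 16 h after compound addition; % is set by controls: 0 for no effect and ±100 for the full control effect; nearly all actives have a fitted effect of over 60% in size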
ELG1 unstim viab = affects unstimulated cell viability, ELG1 hit counter-screen; shares compounds with ELG1 repair inh; cell viability counter-screen, unstimulated, luminescence; Potency, µM (titrated, usually from 45.9 µM), for the others: at the highest dose activity change, negative = loss of viability, actives largely listed as cytotoxic; hit rate 8% among 900; AID 624252;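 note: compound exposure lasted 16 hours before reading; % is set by controls: 0 for no effect and ±100 for the full control effect; nearly all actives have a fitted effect of over 55% in size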
FLuc enzyme = firefly luciferase inhibition counter-screen; shares compounds with ELG1 repair inh; purified firefly luciferase, luminescence counter-screen; Potency, µM (series often up to 57.5 µM), for the others: at the highest dose activity, negative = inhibition, most hits filed as inhibitors; hit rate 10% among 350; note: % is set by controls: 0 for no effect and ±100 for the full control effect
* = called active by the depositor; u = inconclusive; x = not tested or not shown; [ ] = another dose, or the depositor's remark. Rows were chosen to be rich in hits. Some 10% of all compounds tested hit in one or more screens of this group. Calls come from the whole dose curve; as a rule, active = well fitted curve in the direction sought with a large enough effect; inconclusive = small, poorly fitted or top-dose-only effect, or another doubt; inactive = no such curve, though single readings can be large; an effect the other way counts as inactive or inconclusive. Potency is the fitted concentration of half-maximal effect.

SMILES	SW480 rerep	RORgamma inh	MCF10A rerep	ELG1 repair inh	Gal4-VP16 FLuc	ELG1-Luc inh	ELG1-Luc MMS	ELG1 5FU viab	ELG1 MMS cell	ELG1 unstim viab	others
CN(C)/C=N/C(=S)Nc1ccccc1F	-8%	-30%	0%	u	-2%	x	x	x	x	x
COc1cc(Cl)c(C)cc1NC(=O)CN(C)Cc1cccc(OC)c1OC	13%	1%	u	2.6µM*	4%	25µM*	16µM*	6%	14µM*	u
COc1cccc(C(=O)N/N=c2\oc3c(OC)cccc3cc2C(=O)NCc2ccccc2)c1	0%	29%	0%	4.1µM*	10%	2.2µM*	u	u	4%	-13%
COc1ccccc1NC(=O)CSc1c2c(nc3ccccc13)CCC2	-6%	u	2%	-4%	-15%	x	x	x	x	x
Cc1ccccc1-c1nc(N2CCN(C)CC2)c2ccccc2n1	x	-26%	x	x	6%	x	x	x	x	x
N#Cc1cc2cc3c(cc2nc1SCC(=O)N1CCOCC1)OCO3	-2%	0%	2%	u	-18%	x	x	x	x	0%	ELG1 FLuc counter=49%;FLuc enzyme=-10%
CCn1c(CC(=O)Nc2ccc(C)cc2)nnc1SCC(=O)N1CCOCC1	-1%	9%	-1%	4%	-6%	x	x	x	x	x
CC(C)(C)NC(=O)N1CCN(c2nc3ccc(Cl)cc3s2)CC1	-1%	u	8%	17%	-6%	x	x	x	x	x
Cc1nn(-c2ccccc2)c(N2CCCC2)c1/C=N/NC(=O)c1cc(-c2ccccc2)nc2ccccc12	13%	15%	u	3.7µM*	-19%	7.9µM*	u	-6%	-8%	u
Cc1nn(-c2ccccc2)c(C)c1/C=N\NS(=O)(=O)c1ccc(Cl)cc1	0%	-7%	-4%	u	4%	x	x	x	x	x
Cc1noc(C)c1CSc1nnc2n(-c3ccccc3)c(=O)c3ccccc3n12	3%	x	-3%	x	x	x	x	x	x	x
O=C(Nc1ccc(F)cc1)c1ccc2c(=O)n(CC3CCCO3)c(=S)[nH]c2c1 (configuration not stated)	-16%	u	u	4.1µM*	u	5.6µM*	22µM*	u	u	-20%
CCCCn1nc(NC(=O)COC)c2cc3ccc(C)cc3nc21	34%	-15%	-4%	-14%	4%	x	x	x	x	x
CCCCCCc1ccc(C(=O)CCN(C)C)cc1	x	x	x	x	-4%	x	x	x	x	x
CCOc1ccc2cc(C#N)c(SCC(=O)N3CCOCC3)nc2c1	-3%	39%	1%	u	-1%	x	x	x	x	u	ELG1 FLuc counter=85%;FLuc enzyme=6%
COc1ccc(N2CCN(S(=O)(=O)c3c(C)nc4sccn4c3=O)CC2)cc1	-4%	15%	-8%	-6%	4%	x	x	x	x	x
O=C(Nc1ccc(N2CCN(Cc3ccccc3F)CC2)cc1)c1ccc([N+](=O)[O-])o1	u	1%	2.1µM*	2.6µM*	u	4µM*	4.4µM*	7%	6.3µM*	-18%
C=CCc1c(C)nc(-c2ccccc2)nc1N/N=C/c1ccccc1	-66%	-98%	u	u	u	x	x	x	x	x
CCn1c(=O)n(CC)c2cc(N3CCCC3)c(NC(=O)c3cccc(C)c3)cc21	1%	-26%	-1%	-2%	-15%	x	x	x	x	x
COCC(=O)Nc1sc2c(c1C(=O)OC)CCCC2	-3%	36%	-181%[0.0737 µM]	8%	-13%	x	x	x	x	x
CC(=C/c1ccccc1)/C=N/n1c(-c2ccncc2)n[nH]c1=S	-3%	u	23%	2.3µM*	-3%	2.8µM*	u	-2%	2%	-4%
Cc1cccc(NC(=O)c2ccc(S(=O)(=O)N3CCCCC3C)cc2)n1 (configuration not stated)	-1%	x	19%	x	x	x	x	x	x	x
Cc1cc(C(=O)COC(=O)c2ccc(F)cc2)c(C)n1C	-7%	x	0%	u	x	x	x	x	x	u
CCN1C(=O)[C@@H]2[C@@H](c3ccc(-c4ccc(Cl)c(Cl)c4)cc3)N3CCC[C@@]3(C(=O)OC)[C@@H]2C1=O	4%	x	18%	2.3µM*	x	6.3µM*	8.9µM*	u	10µM*	u
CC(/C=N/n1c(-c2ccncc2)n[nH]c1=S)=C\c1ccco1	15%	-40%	2%	2.6µM*	5%	13µM*	6.3µM*	-2%	-23%	-2%
CCOc1ccc(CCNc2nc3c(c(=O)n(C)c(=O)n3C)n2CC)cc1OCC	-1%	-19%	0%	u	10%	14µM*	11µM*	4%	-18%	-7%	ELG1 FLuc counter=-11%;FLuc enzyme=1%
Oc1ccc(/C=N/Nc2ncc(Cl)cc2Cl)cc1	2%	u	13%	u	6%	x	x	x	x	x
